Nrf2 activator: activators of Nrf2 (ARE) signaling; AREc32 ARE-luciferase reporter (MCF7-derived line), luminescence, 24 h; Potency, µM (doses to about 46.1 µM), for the others: top-dose activation, usual class: activators; hit rate 0.31% among 410,000; further: % of control where 0% means no effect; nearly all actives have a fitted effect of over 65% in size
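Quantitative high-throughput format: AREc32 reporter cells, 1000 per well, received compound by pin transfer and were incubated 24 hr at 37 deg C, 5% CO2, before Steady-Glo luminescence detection.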
Nrf2 block: Nrf2 pathway inhibition; hit rate 2.1% among 360,000; Potency, µM (top dose mostly 46 µM), for the others: top-dose activity change, negative = inhibition, hits mostly inhibitors; A549 ARE-Fluc reporter, luciferase luminescence, 18-24 h; AID 504444; further: on the % scale 0 is the no-effect control and ±100 the full control effect; nearly all actives have a fitted effect of over 60% in size
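Nrf2 function is reported as luminescence of an ARE-controlled luciferase in A549 cells. Compounds were tested at several concentrations, and a CellTiter-Fluor read on the same wells flagged cytotoxicity.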
ATXN2 expr inh: reduces ATXN2 reporter expression in HEK-293 cells; Potency, µM (doses to about 57 µM), for the others: top-dose activity change, negative = inhibition, most hits filed as inhibitors; hit rate 0.72% among 360,000; HEK-293 ATXN2-luciferase reporter, luminescence, 24 h; further: on the % scale 0 is the no-effect control and ±100 the full control effect; nearly all actives have a fitted effect of over 55% in size
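ATXN2-luciferase reporter cells (luciferase flanked by upstream and downstream ATXN2 gene portions) were treated 24 h at 37 °C with compounds at up to 57 uM. SteadyGlo luminescence gave expression; GF-AFC fluorescence gave viability.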
A549 tox: kills or reduces viability of A549 cells in Nrf2 counter-screen; Potency, µM (titrated, usually from 46 µM), without a hit: at the highest dose activity change, negative = cytotoxicity, usual class: inhibitors; A549 ARE-Fluc cells, CellTiter-Fluor viability, 18-24 h; hit rate 0.16% among 390,000; further: on the % scale 0 is the no-effect control and ±100 the full control effect
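A549 ARE-Fluc cells in 5% FBS OPTI-MEM, 5000 cells/well, rested 2 h then exposed to compounds in concentration-response for 18-24 h at 37 °C. Viability by CellTiter-Fluor fluorescence (Ex 405/Em 525) after 30 min; luciferase luminescence (BugLite, 15 min, RT) read afterwards.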
ATXN viability: cell viability loss in ATXN counter-screen | hit rate 0.49% among 400,000 | S2 cells (HEK-293 line with an ATXN2-luciferase reporter) viability, CellTiter-Fluor protease fluorescence, 24 h | Potency, µM (doses to about 56.7 µM), most hits filed as cytotoxic; further: nearly all actives have a fitted effect of over 40% in size
Starred values were filed as active, the others as inactive; i = inactive; ? = inconclusive; . = no result shown; ! = a repeat was not active; [ ] = another dose, or the depositor's remark. Shown are actives, neighbours in structure and some others; about 2.9% of the full set was active somewhere. The call rests on the fitted dose curve; in most records, active means well fitted curve in the direction sought with a large enough effect; inconclusive means small, poorly fitted or top-dose-only effect, or another doubt; inactive means no such curve, though single readings can be large; an effect the other way counts as inactive or inconclusive. Potency means the concentration at half of the fitted maximal effect.

SMILES	Nrf2 activator	Nrf2 block	ATXN2 expr inh	A549 tox	ATXN viability
O=C(CCNC(=O)c1ccc(Br)cc1)NNC(=O)c1ccccc1O	0%	-5%	-7%	0%	i
COc1ccccc1N1CCN(Cc2ccc(-c3ccccc3[N+](=O)[O-])o2)CC1	9%	23µM*	.	-1%	?
O=C(Oc1cccnc1)c1ccc([N+](=O)[O-])cc1	2%	-24%	.	1%	i
O=C(NN=Cc1c(O)ccc2ccccc12)c1ccc2c(c1)OCO2	0%	16µM*	3.2µM*	?	i
O=C(Cc1ccc(F)cc1)Nc1cccc(-c2ccc3nncn3n2)c1	-1%	?	4%	-3%	i
CC(C)Cn1c(N)c(C(=O)CSc2ccccc2)c(=O)n(C)c1=O	2%	?	10%	-2%	i
Brc1ccc(/C=N/Nc2ccccn2)cc1	13µM*	?	62%	2%	i
CCC(c1nnnn1CCc1ccccc1)N(Cc1ccco1)Cc1cc2cc(C)cc(C)c2[nH]c1=O (stereo not drawn)	16%	?	-26%	?	i
CCc1ccc(C(=O)Nc2ccc(OC)c(S(=O)(=O)N3CCCCC3)c2)cc1	6%	7.3µM*	.	-11%	?
COc1ccc(Br)cc1C1Nc2cccc3cccc(c23)N1	13µM*	14%	3%	-1%	i
Cc1c(C(=O)NC(=S)Nc2ccc(NC(=O)c3cccs3)cc2)oc2ccccc12	-1%	-1%	4%	-1%	i
CCOC(=O)N1CCC(=C2c3ccc(Cl)cc3CCc3cccnc32)CC1	4%	-19%	14µM*!	-3%	?
COc1ccc(/C=C2\CCC/C(=C\c3ccc(OC)c(OC)c3OC)C2=O)c(OC)c1OC	17%	8.2µM*	-25%	?	i
CCOc1ccc(NC(=O)c2c(NC(=O)c3ccccc3Br)sc3c2CCC(C)C3)cc1 (stereo not drawn)	0%	2%	.	3%	.
O=C(NC(=S)N1CCN(c2nc(-c3ccccc3)cs2)CC1)c1cncc(Br)c1	17%	23µM*	?	-22%	?
COc1ccc(C2Nc3ccccc3C(=O)N2Cc2ccc(C(F)(F)F)cc2)cc1COc1ccc(NC(C)=O)cc1 (stereo not drawn)	.	?	.	7%	.
Cc1cccc(N2CCN(C(=O)C3CCN(c4ncnc5c4nc4n5CCCCC4)CC3)CC2C)c1 (stereo not drawn)	-3%	18µM*	?	?	?
CCc1nn(CC(=O)NCCCN2CCN(C)CC2)c(=O)c2cc3sccc3n12	0%	0%	1%	0%	i
CCn1cc(-c2cc(C(=O)O)c3ccccc3n2)cn1	4%	18µM*	?	-4%	i
O=C(CNC(=O)c1ccc(S(=O)(=O)N2CCCC2)cc1)N/N=C/c1ccccc1Cl	0%	?	-8%	-2%	i
O=C(N/N=C/c1ccc(O)cc1O)c1ccc(CN2C(=O)c3cccc4cccc2c34)cc1	0%	9.2µM*	?	?	?
CC(C)COc1ccc(C(=O)Nc2cccc(-c3nc4ccccc4[nH]3)c2)cc1	-1%	23µM*	.	-18%	.
CCCCn1c(SCC(=O)Nc2cc(C(F)(F)F)cc(C(F)(F)F)c2)nnc1C(CC)N(C)C (stereo not drawn)	6%	13µM*	?	?	i
CCOC(=O)CCC(NC(=O)c1cncc(O)c1)C(=O)OCC (stereo not drawn)	-1%	10%	-4%	-6%	i
CC(NCC(O)COc1ccc2ccccc2c1)c1ccccc1 (stereo not drawn)	4%	6%	18µM*	4%	?
SMILES	Nrf2 activator	Nrf2 block	ATXN2 expr inh	A549 tox	ATXN viability
Fc1cccc(Cc2c(-c3ccco3)nc3c4ccccc4ccn23)c1	5µM*	.	138%	.	i
CN(NC(=O)c1ccc(Cl)cc1)c1nc(-c2ccccc2)nnc1C(F)(F)F	0%	23µM*	-6%	-10%	i
CCOC(=O)c1nn(-c2ccc(C)cc2)c(=O)c2c(N)scc12	0%	?	-29%	-12%	i
Nc1ncnc2c1ncn2[C@@H]1O[C@H](CO)[C@@H](O)[C@H]1O	0%	-1%	11%	-4%	i
CN(Cc1cnn(-c2ccc(F)cc2)c1)C(=O)[C@H]1O[C@@H](n2ccc(N)nc2=O)[C@H](O)[C@@H]1O	0%	.	-9%	.	i
O=C1/C(=C/c2ccccc2Cl)SC(=S)N1CCCC(=O)N(CCO)c1ccccc1	4%	16µM*	?	-12%	.
O=C(NCCSc1c[nH]c2ccccc12)c1ccc(Br)o1	0%	-12%	-17%	-9%	i
COc1cc(C(=O)Oc2c(Sc3ccc(C)cc3)c(C)nn2-c2ccccc2)cc(OC)c1OC	0%	-13%[9.27 µM]	-4%	2%	i
O=C1C2CC=CCC2C(=O)N1c1ccc(Cc2ccncc2)cc1 (stereo not drawn)	-1%	9.2µM*	-8%	-16%	i
Cc1ccc(S(=O)(=O)N2[C@@H](c3ccc(Br)cc3)C(C(=O)O)=CC[C@H]2c2ccc(Cl)c(Cl)c2)cc1	0%	26µM*	-10%	-16%	i
CCOc1ccc(NC(=O)C[n+]2ccc(N(C)C)cc2)cc1	0%	?	-1%	-2%	i
Cc1ccc(NC(=O)CSc2nnc(C)n2-c2ccccc2)cc1	0%	-5%	2%	1%	i
Cc1ccc(C(=O)NCCc2cccs2)cc1	-3%	?	14µM*	1%	i
O=C(/C=C\c1ccccc1[N+](=O)[O-])Nc1ccccc1	11µM*	?	1%	-1%	i
CC(=O)OC(=C(OC(C)=O)c1ccccc1)c1ccccc1	2%	4%	-1%	7%	i
CCOc1ccc(S(=O)(=O)N2CCC(C(=O)N3CCCCCC3)CC2)cc1C	0%	18µM*	-18%	0%	i
C=C1CCN([C@@H](CC(C)C)C(=O)O)S(=O)(=O)c2ccccc21	-1%	-9%	0%	-7%	i
COc1ccc(/C=C/C(=O)c2ccc(O)cc2)cc1CN1CCOCC1	?	-12%	6%	2%	?
O=c1cc(O)c2ccccc2[nH]1	0%	2%	-22%	1%	i
COc1cccc2[nH]c3c(N4CCc5ccccc5C4)ncnc3c12	3%	?	-35%	?	i
N#Cc1c(N)n(CCNC(=O)c2ccc(Cl)cc2)c2nc3ccccc3nc12	0%	9.2µM*	-23%	10%	i
CN(c1ccc(OCC(=O)Nc2nc3ccccc3s2)cc1)S(=O)(=O)c1ccccc1	0%	?	-5%	-16%	i
